Measurements from PubChem BioAssay (NCATS).
Inconclusive results are not listed. The source made the active and inactive calls. The call rests on the fitted dose curve; in most records, active means well fitted inhibition curve with a large enough effect; inconclusive means small, poorly fitted or top-dose-only effect; inactive means flat fitted curve, though single readings scatter.

Test: BET inhibitor-based combinations targeting novel dependencies in MECOM-rearranged (r) AML: AML-191 cell line (AID 2202236; further: nearly all actives have a fitted effect of over 35% in size;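 on viability (% of control): plate controls were vehicle wells for no effect and wells without cells for full effect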)
Settings: AML-191 viability, CellTiter-Glo luminescence, 48 h; series mostly up to 46 µM; viability (% of control): at the top concentration
Description: Ecotropic viral insertion site 1 (EVI1) is located on chromosome 3q26.2 as part of the MECOM (MDS and EVI1 complex) locus. Under normal hematopoiesis, EVI1 is a regulator of hematopoietic stem cell maintenance and self-renewal and EVI1 levels decrease as the cells differentiate. In approximately 5-10% of de novo acute myeloid leukemia (AML) EVI1 is aberrantly expressed, including Chromosomal inv(3)(q21;q26.2) or t(3;3)(q21;q26.2) alterations (MECOM-r) that account for about 50% of AML with EVI1 overexpression 31. AMLs with high levels of EVI1 have a poor prognosis and an overall survival time averaging between 10-14 months. EVI1 overexpression confers resistance in leukemia cells, highlighting the need to develop new targeted therapies for EVI1 overexpressing AMLs.
Here, we performed an unbiased chemical drug screening by evaluating the single agent activity of a collection of 2,480 oncology-focused, approved and investigational drugs (NCATS Mechanism Interrogation Plates, MIPE v5.0) against a panel of seven AML cell lines. These included four MECOM-r cell-lines (AML-191, AML-194, UCSD-AML1 and HNT-34) and three non-MECOM-r AMLs (MV4-11, OCI-AML3 and SET-2). Exploiting the mechanistic redundancy built in the library, we identified target-level sensitivities in MECOM-r AML cells and relative activity as compared to other AML subtypes.
A collection of 2480 mechanistically annotated dugs (MIPE v5.0) was used to screen four 3q26.2 rearranged AML cell lines and three non-3q26.2 rearranged AML cell lines. This library purposely exploits redundancy by including multiple inhibitors of key onco-targets, while simultaneously encompassing mechanistic diversity, targeting more than 800 distinct mechanisms of action. Briefly, cells were seeded in 5 uL of growth media using a Multidrop Combi dispenser into 1536 well white polystyrene tissue culture treated plates (Corning) at a density of 500cells/well. For each cell-line, for each of the 2480 drugs in MIPE v5.0 library, an 11-point dose curve was generated via a 1536 pin-tool. Plates were incubated for 48 hr at standard incubator conditions, covered by a stainless steel gasketed lid to prevent evaporation. Cell viability was determined by luminescence based, Cell Titer Glo assay (Promega). In detail, 3 uL of Cell Titer Glo were added to each well and plates were incubated at room temperature for 15 min with a stainless-steel lid in place. Luminescence readings were taken using a Viewlux (PerkinElmer) with a 2 s exposure time per plate. Compound dose-response curves were normalized to DMSO and empty well controls on each plate. Quantitative drug activity data from dose-response curves was determined utilizing area Under the Curve (AUC) and Z-transformed AUC (Z-AUC, a mean-centering transformation applied to each individual cell-line screened).
Potency means the concentration at half of the fitted maximal effect.

Row | Compound | viability (% of control) | Potency
1 | Cc1ccc(S(=O)(=O)Nc2nc3ccccc3nc2Nc2ccc3nsnc3c2)cc1 | 96.9% [at 15.6 µM] (inactive) | 
2 | COc1c(C)c2c(c(O)c1C/C=C(\C)CCC(=O)O)C(=O)OC2 |  | 1.05 µM (active)
3 | CCc1cc(C(N)=S)ccn1 | 112% (inactive) | 
4 | O=C(O)[C@H](Cc1c[nH]c2ccccc12)N1C(=O)c2ccccc2C1=O | 95.1% (inactive) | 
5 | COc1ccc(S(=O)(=O)Nc2cccnc2Nc2ccc(O)cc2)cc1 |  | 0.468 µM (active)
6 | CC[C@@]1(O)C(=O)OCc2c1cc1n(c2=O)Cc2cc3cc(O)ccc3nc2-1 |  | 0.0132 µM (active)
7 | COc1cccc(-c2cc(F)ccc2C2Cc3nc(N)nc(C)c3C(=O)N2)n1 (stereo not given) |  | 0.0934 µM (active)
8 | Cc1c(OCC(F)(F)F)ccnc1CS(=O)c1nc2ccccc2[nH]1 (stereo not given) | 90.4% (inactive) | 
9 | Cn1cc(-c2ccc3nnc(Sc4ccc5ncccc5c4)n3n2)cn1 | 86.8% (inactive) | 
10 | COc1cc2c(Oc3ccc(NC(=O)C4(C(=O)Nc5ccc(F)cc5)CC4)cc3F)ccnc2cc1OCCCN1CCOCC1 |  | 0.662 µM (active)
11 | OC[C@H]1O[C@@H](Oc2cc(O)cc(/C=C/c3ccc(O)cc3)c2)[C@H](O)[C@@H](O)[C@@H]1O | 104% (inactive) | 
12 | C/C=C/C(=O)N(CC)c1ccccc1C | 103% (inactive) | 
13 | CCS(=O)(=O)N1CCN(c2ccc(Nc3ncc(C(N)=O)c(NC4CC4)n3)cc2)CC1 |  | 4.68 µM (active)
14 | O=C(c1ccc(C(=O)N2CCC(N3CCCC3)CC2)c(Nc2ccccc2)c1)N1CCC(N2CCCC2)CC1 | 97.8% (inactive) | 
15 | CCCOc1ccn2c(C(C)=O)cc(-c3ccccc3S(C)(=O)=O)c2c1 |  | 18.6 µM (active)
16 | N#Cc1ccc(C2CCCc3cncn32)cc1 (stereo not given) | 101% [at 15.6 µM] (inactive) | 
17 | Cc1ccc(S(=O)(=O)NC(=O)NN2CC3CCCC3C2)cc1 (stereo not given) | 107% (inactive) | 
18 | Nc1ncnc2c1c(-c1cccc(OCc3ccccc3)c1)cn2C1CC(CN2CCC2)C1 (stereo not given) |  | 18.6 µM (active)
19 | O=C(NC[C@H](O)CN1CCc2ccccc2C1)c1cc(NC2COC2)ncn1 | 94% (inactive) | 
20 | CNC(=O)c1cccc2cc(Oc3ccnc4cc(OCC5(N)CC5)c(OC)cc34)ccc12 |  | 20.9 µM (active)

Row | Compound | viability (% of control) | Potency
21 | CN1CCN(C2CCN(C(=O)Nc3cc(Oc4ccc(NC(=O)C5(C(=O)Nc6ccc(F)cc6)CC5)c(F)c4)ccn3)CC2)CC1 |  | 18.6 µM (active)
22 | CC(C)OC(=O)C1=CN(C(=O)c2ccc(F)c(F)c2)CC(C)(C)c2c1[nH]c1ccccc21 | 106% (inactive) | 
23 | CN(C)CCc1c[nH]c2ccc(CS(=O)(=O)N3CCCC3)cc12 | 106% (inactive) | 
24 | CNC(=O)c1ccc2cc(C3(O)CCn4cncc43)ccc2c1 (stereo not given) | 101% (inactive) | 
25 | CO[C@@H](C)Cn1c(=O)n(C)c2cnc3ccc(-c4cncc(C(C)(C)O)c4)cc3c21 |  | 0.235 µM (active)
26 | CNC(=O)c1cc(Oc2ccc(NC(=O)Nc3ccc(Cl)c(C(F)(F)F)c3)cc2)ccn1 |  | 14.8 µM (active)
27 | CCC1(C)CC(=O)NC1=O (stereo not given) | 102% [at 92.2 µM] (inactive) | 
28 | CC(Cc1ccc(O)c(O)c1)(NN)C(=O)O (stereo not given) | 96.3% (inactive) | 
29 | O=C(NC[C@H](O)CN1CCc2ccccc2C1)c1ccnc(NC2CCC2)c1 | 102% (inactive) | 
30 | O=C(O)C[C@H](O)C[C@H](O)/C=C/c1c(C2CC2)nc2ccccc2c1-c1ccc(F)cc1 |  | 10.5 µM (active)
31 | CCC(C)n1ncn(-c2ccc(N3CCN(c4ccc(OC[C@H]5CO[C@](Cn6cncn6)(c6ccc(Cl)cc6Cl)O5)cc4)CC3)cc2)c1=O (stereo not given in full) |  | 7.23 µM (active)
32 | O=C1C(c2c(O)[nH]c3ccccc23)=Nc2ccccc21 | 105% (inactive) | 
33 | N#Cc1c(NC(=O)c2cccc3ccccc23)sc2c1CCCC2 |  | 0.296 µM (active)
34 | Nc1nccc(Oc2ccc(NC(=O)c3c[nH]cc(-c4ccc(F)cc4)c3=O)cc2F)c1Cl |  | 9.34 µM (active)
35 | NCc1c[nH]c(=S)n1[C@H]1CCc2c(F)cc(F)cc2C1 | 78% (inactive) | 
36 | COc1cc(N2CCC(N3CCN(C)CC3)CC2)ccc1Nc1ncc(Cl)c(Nc2ccccc2S(=O)(=O)C(C)C)n1 |  | 10.5 µM (active)
37 | CC(=O)OCC(CCn1cnc2cnc(N)nc21)COC(C)=O | 102% (inactive) | 
38 | O=C(Nc1ccc(F)c(C(F)(F)F)c1)Nc1nnc(-c2ccncc2)s1 | 74.8% (inactive) | 
39 | O=C(O)c1cc(=O)[nH]c(=O)[nH]1 | 122% (inactive) | 
40 | CC(C)c1cnn2c(NCc3ccccc3)cc(N[C@@H](CO)[C@H](O)CO)nc12 |  | 0.296 µM (active)
